# Assay outcomes: PubChem, Buhrlage Lab, Dana-Farber Cancer Institute and Novartis Institutes for BioMedical Research (Cambridge, Mass)
# USP10 inh – human USP10 deubiquitinase inhibition | Q14694 | purified USP10, Ub-rhodamine fluorescence, 60 min | inhibition, % at 20 µM | 1.1% of 47,000 active
# UCHL1 inh – blocks human UCHL1 ubiquitin-rhodamine cleavage; P09936; purified UCHL1, Ub-rhodamine cleavage fluorescence; inhibition, % at 20 µM; 0.2% of 47,000 active; AID 1645859
# USP8 inh – inhibitors of human USP8 deubiquitinase | AID 1645853 | 4.2% of 47,000 active | inhibition, % at 20 µM | P40818 | purified USP8, Ub-rhodamine cleavage fluorescence, 30 min
# USP30 inh – inhibitors of human USP30 deubiquitinase; purified USP30, Ub-rhodamine cleavage fluorescence; inhibition, % at 25 µM; Q70CQ3; 5.3% of 47,000 active
# USP7 block – blocks human USP7 ubiquitin-rhodamine cleavage. inhibition, % at 20 µM. Q93009. AID 1645854. 0.3% of 47,000 active. purified USP7, Ub-rhodamine cleavage fluorescence
# USP17 block – inhibitors of human USP17 deubiquitinase | AID 1645855 | inhibition, % at 50 µM | 6.5% of 47,000 active | purified USP17, Ub-rhodamine cleavage fluorescence, 3 h
# An asterisk follows results filed as active; i = inactive; x = no result given. This is a sample that favours compounds with a hit; in the whole collection about 12% have one here. Rule as the data show it: active = inhibition above about 30%; inactive = the rest.
SMILES,USP10 inh,UCHL1 inh,USP8 inh,USP30 inh,USP7 block,USP17 block
Cc1cc(C)cc(NC(=O)Nc2ccccc2OCc2cc(=O)n3c(ncn3C(C)C)n2)c1,39.8*,-0.6,50.2*,-26.8,9.6,-10.2
COc1ccc(CNS(=O)(=O)c2ccc3[nH]c(=O)ccc3c2)cc1,0.1,0.0,0.9,x,2.8,46.9*
Cc1cccc(CS(=O)(=O)c2cn(CC(=O)N3CCCCCC3)c3ccccc23)c1,5.2,1.8,14.6,22.5,-38.4,4.2
O=C(c1ccccc1)c1c(-c2ccccc2)oc2ccc(NS(=O)(=O)c3ccc(Cl)cc3)cc12,32.9*,9.9,23.2,26.3,15.8,9.6
O=C(CSc1ncn[nH]1)Nc1ccc2c(c1)OCO2,-1.4,-4.3,-20.7,-4.5,-0.9,x
Clc1ccc2nc(COc3ccccc3Cc3ccccc3)[nH]c2c1,9.1,3.9,63.0*,9.7,-8.1,30.7*
N#Cc1cn2c(nc1-c1ccc(Cl)cc1)nc1ccccc12,52.8*,3.2,70.9*,76.5*,-9.4,94.3*
Cc1cc(NC(=O)C(=O)NCC2CCN(C(C)C)CC2)no1,2.5,-0.2,8.1,33.3*,5.4,9.7
Cc1cc(C)cc(N2C(N)=NC(N)=NC2c2ccccc2F)c1 (centres undefined),0.8,2.2,26.3,36.9*,-0.2,17.4
COc1ccccc1CC(=O)NCc1ccc(-c2ncncc2-c2cc(C)no2)cc1,0.1,4.2,11.6,28.0,-1.0,19.3
COc1ccc(-c2cc3nc([C@H](C)NC(=O)Cc4cc(F)ccc4F)nn3cn2)cc1,37.1*,21.7,13.9,36.6*,46.2*,40.3*
COc1ccc(-c2cc3nc([C@H](C)NC(=O)Cc4cccc(F)c4)nn3cn2)cc1,28.8,37.8*,9.2,59.5*,52.2*,36.8*
Cc1nc(C2(C)CCCN(C(=O)c3cccc(F)c3)C2)nc2c1CC(=O)N2C (centres undefined),-3.5,-3.1,-18.2,-72.0,-3.9,-19.9
CC(C)=CCc1c2c(c3occ(-c4ccc(O)c(O)c4)c(=O)c3c1O)C=CC(C)(C)O2,62.5*,14.9,25.7,78.7*,-12.2,85.9*
CCOc1ccc(CNC(=O)Cn2cnc(S(=O)(=O)N3CCCC3)c2)cc1OC,-1.5,-2.5,-0.1,-10.8,0.1,-5.3
CC(=O)N1CCc2c(sc(NC(=O)C3CC3)c2C(N)=O)C1,-1.8,-10.7,49.5*,-15.9,-13.3,27.8
COc1ccc(CCNC(=O)c2c(N)n(-c3cccc(Cl)c3)c3nc4ccccc4nc23)cc1,3.6,6.8,61.5*,-102.0,-6.4,64.7*
Fc1cccc(CN2CCCN(c3ncccc3-c3nc(C4CC4)no3)CC2)c1,-2.9,7.0,-56.6,-1.7,3.8,-10.9
CCOC(=O)c1ccc2nc(N3C(=O)c4oc5ccccc5c(=O)c4C3c3ccco3)sc2c1 (centres undefined),-1.0,-1.8,4.1,-27.1,-3.9,-5.9
CCCn1c(-c2ccc(F)cc2)cn2c(-c3ccccc3)c(-c3ccccc3)nc12,3.0,0.4,68.3*,-7.9,3.5,17.3
O=C(CCCCn1c(=O)c2ccccc2n(CC(=O)Nc2ccc(Br)cc2F)c1=O)NCc1ccco1,-10.5,-169.0,-230.9,i,-160.8,-133.8
Cc1ccccc1OCC(=O)N1CCN(S(=O)(=O)c2ccc3c(c2)OCCCO3)CC1,3.0,2.9,8.4,37.8*,0.2,8.2
Cc1nn(-c2ccc(F)cc2)cc1-c1noc(C(=O)NCc2ccccc2)n1,8.2,3.4,-5.4,-1.3,-18.0,-1.0
CC(=O)Nc1ccc(NC(=O)N[C@H]2C[C@H]3CN(C(C)C)c4ccccc4CN3C2)cc1,-3.5,-2.2,-7.7,-81.8,-2.6,-24.1
Cc1ccc(-n2cc(C(=O)N3CCN(c4ccccc4)CC3)nn2)cc1,6.1,0.0,39.6*,43.7*,1.6,39.8*
SMILES,USP10 inh,UCHL1 inh,USP8 inh,USP30 inh,USP7 block,USP17 block
COC(=O)CCC(c1ncc(C(F)(F)F)cc1Cl)S(=O)(=O)c1ccccc1 (centres undefined),0.0,1.3,31.3*,58.3*,3.8,43.8*
O=C(Nc1sc2c(c1-c1nc3ccccc3[nH]1)CCCC2)C1CC(=O)N(Cc2ccccc2)C1 (centres undefined),-9.0,-4.3,-40.9,-73.1,5.9,38.5*
O=C(Nc1nc2c(s1)CN(Cc1ccccc1)CC2)c1cccc(-n2cnnn2)c1,-3.9,-41.7,4.9,-107.5,-41.8,-40.3
CC1CCN(C(=O)CSc2nnc(Cc3ccccc3)n2Cc2ccccc2)CC1,2.6,-1.0,-10.9,10.5,-4.8,0.0
Cc1sc2nc(C3CC3)n(C3CCN(CC(=O)N(C)C)CC3)c(=O)c2c1C,-1.2,-1.7,-2.7,-13.4,-6.9,-8.9
O=C1NC(=N/N=C/c2ccccc2)SC1Cc1cc(C(F)(F)F)ccc1Cl (centres undefined),46.6*,1.4,-45.0,35.2*,13.3,35.8*
O=C(Cc1cc(-c2ccc(Cl)cc2)on1)NCCc1ccccc1,-2.6,-2.6,53.1*,-45.8,2.5,-5.5
CCOC(=O)N1CCN(C(=O)c2cn(-c3cccc(F)c3)nn2)CC1,1.6,0.0,9.3,28.3,-3.4,16.3
C[C@@H](C(=O)NCc1ccc2c(c1)OCO2)N1C(=O)N2CCc3c([nH]c4ccccc34)[C@@]2(C)C1=O,-1.0,3.7,10.9,32.9*,3.3,29.5
CCc1nc2sc(C(C)C)nn2c1S(=O)(=O)N1CCCCCC1,0.4,0.3,5.2,35.6*,-35.1,-30.5
O=C(Cn1c(=O)n(CC2CCC(C(=O)NCCc3ccccc3)CC2)c(=O)c2ccccc21)NCc1ccco1 (centres undefined),28.6,-2.4,4.3,-49.2,-0.5,-12.1
COc1ccc(CC(=O)N2CCc3c(nc[nH]c3=O)C2)cc1Cl,-3.8,-2.8,-3.6,-69.0,-1.0,-11.4
COc1ccc(CCC(=O)Nc2nnc(C3CC(=O)N(c4ccccc4)C3)s2)cc1 (centres undefined),34.0*,0.9,-13.6,9.5,4.6,-3.3
COc1ccc(CCn2nnnc2C(c2ccccc2)N2CCN(c3ccccc3)CC2)cc1OC (centres undefined),7.1,2.0,-143.5,-16.8,2.0,-31.7
CCCCN1CCS(=O)(=O)c2c(Cl)c(F)nc(Oc3ccc(OC)cc3)c21,9.2,6.9,49.5*,3.7,7.2,25.3
O=C(CSc1ccccc1)Nc1cccc2nsnc12,9.0,3.8,53.1*,24.1,2.9,31.7*
O=C(Cc1nnc(-c2ccc3ncccc3c2)o1)Nc1ccccc1,-6.1,0.0,-3.2,-5.4,-3.8,13.2
C[C@]12C(=O)N(c3ccc(C(=O)NCc4ccco4)cc3)C(=O)N1CCc1c2[nH]c2ccccc12,2.8,2.4,2.4,10.3,x,22.1
